This passage reports inhibition and z-score results from PubChem BioAssay AID463116 (University of Pittsburgh Molecular Library Screening Center, 2010).

Structures are written as SMILES. About 710 (71%) of roughly 1,000 compounds were called active. About 7% were inconclusive and are not listed.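 Rule for the calls: active = inhibition of receptor movement into the nucleus at or above a set limit in both runs, with normal cell brightness and cell count; inconclusive = limit reached in only one run, brightness and count normal; inactive = the rest.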 So high a share suggests a set chosen from earlier hits. Not all results are given here.

The assay in a line: blockers of dexamethasone-driven GR-EGFP nuclear import – imaging, high-content imaging, GR-EGFP cells, confirmation (AID 463116).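 For inhibition: dexamethasone at 1 µM final in well for 30 min; nuclear minus cytoplasmic GR-EGFP mean intensity difference in channel 2.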 The following applies: 3617.4 GR-EGFP nuclear translocation imaging, dexamethasone-induced, at 20 µM; inhibition: stronger effect = higher value; z-score: measured here: cell count per field.
Take `Cc1cccc(Oc2c([N+](=O)[O-])c(=O)n(C)c3ccccc23)c1`: the inhibition (as a rule, the change of the read-out against control, counted positive when it falls) is 65.6% (active) and the z-score was found to be 0.355.
As to `Cc1cc(C)nc(S/C=C/C(=O)c2ccccc2)n1`, the inhibition was 68.4% (active) and the z-score worked out at 1.05.
As to `COc1ccc(-c2cc(C(F)(F)F)nc(S(C)(=O)=O)n2)cc1OC`, the inhibition was 51.4% (active) and the z-score is 0.253.
For `CC(C)(C)C1C/C(=C/c2ccco2)C(=O)/C(=C/c2ccco2)C1` (stereo unspecified) the same measures were 184% (inactive) and 0.226.
For `O=C(CCl)Nc1cccc(CP(=O)(c2ccccc2)c2ccccc2)c1`, the inhibition is 63.6% (active) and the z-score came to 0.239.
Take `CCC1=C/C(=C\c2ccc3c(c2)OCO3)C(=O)S1`: the inhibition was 30.5% (inactive) and the z-score turned out to be 0.474.
Regarding `Cc1[nH]c(=O)c(C(=O)/C=C/c2ccccc2)c2c1CCCC2`, the inhibition was 71.9% (active) and the z-score is 0.213.
The corresponding values for `O=C(/C=C/Sc1ncn[nH]1)c1ccc(Cl)cc1` are 69.1% (active) and 0.228.
As to `O=C(CCl)N(Cc1cccc([N+](=O)[O-])c1)c1cccc(Cl)c1`, the inhibition is 84.8% (active) and the z-score was determined as 0.159.
`Clc1cccc(-c2nc3nc4ccccc4nc3n2Cc2ccco2)c1`: the inhibition is 12.8% (inactive) and the z-score turned out to be 0.105.
For `C[C@@H]1C[C@@H]2O[C@H]2/C=C\C=C\C(=O)Cc2c(Cl)c(O)cc(O)c2C(=O)O1` the same measures were 90.1% (active) and -0.431.
The corresponding values for `CC1=C/C(=N\OS(=O)(=O)c2ccccc2)C=CC1=O` are 85.1% (active) and 0.68.
For the molecule `O=C1C=C(c2ccc(Cl)cc2)C(=O)N1Nc1ccccc1`, the inhibition was 81% (active) and the z-score was 1.03.
`Oc1c(C=Nc2cccc3nsnc23)ccc2ccccc12`: the inhibition is 23.9% (inactive) and the z-score is 0.36.
For `COC(=O)/C=C\C(=O)Nc1cccc([N+](=O)[O-])c1` the same measures were 77.7% (active) and -1.06.
The corresponding values for `Cc1cc(-c2n[nH]c(=S)n2/N=C/C(Br)=C/c2ccccc2)n[nH]1` are 80.8% (active) and 0.326.
Turning to `Cc1cc(C)c2c3c(sc2n1)C(c1ccccc1)C(C#N)=C(N)O3` (stereo unspecified), the inhibition was 23.6% (inactive) and the z-score turned out to be 0.166.
For `O=[N+]([O-])c1cc(S(=O)(=O)CCCN2CCOCC2)ccc1F` the same measures were 80.5% (active) and 0.409.
`COc1ccc(-c2csc3nc(-c4ccccc4F)oc(=O)c23)cc1OC`: the inhibition was 76.8% (active) and the z-score was determined as 0.201.
In the case of `Cn1c(=O)c([N+](=O)[O-])c(Oc2ccccc2)c2ccccc21`, the inhibition is 77.8% (active) and the z-score is 0.222.
For the molecule `Cc1cccc2cc3c(N)c(C(=O)N4CCCc5ccccc54)sc3nc12`, the inhibition is 97.1% (active) and the z-score was -0.357.
On to `COc1cc2c(cc1O)C(SC)=NC(C)(C)C2`, for which the inhibition is 79.1% (active) and the z-score turned out to be 0.013.
The corresponding values for `CC1CCN(C(=O)c2ccc(S(=O)(=O)Cc3cc(F)ccc3F)c([N+](=O)[O-])c2)CC1` are 37.2% (inactive) and 0.248.
For `CCN1/C(=C/c2ccc3ccc(C)cc3[n+]2CC)Sc2ccccc21` the same measures were 99.7% (active) and 0.0317.
Consider `Nc1ccccc1SC(C[N+](=O)[O-])c1ccccc1` (stereo unspecified), for which the inhibition was 71.2% (active) and the z-score was -0.448.
For `O=S1(=O)CCC(NC(=S)SCc2ccccc2Br)C1` (stereo unspecified) the same measures were 67.1% (active) and -0.249.
The corresponding values for `COc1ccc(C(CCN(Cc2ccc(OC)c(OC)c2)C(=O)CCl)c2ccccc2)cc1` (stereo unspecified) are 90.9% (active) and -0.513.
The corresponding values for `CCN(CC)c1ccc2oc(=O)c(C)nc2c1` are 82.6% (active) and 0.353.
Consider `CCOC(=O)C(=Cc1ccccc1OC)C(=O)OCC`, for which the inhibition is 82.2% (active) and the z-score was 0.778.
For `Cc1cc(C(=O)NCCc2ccc(Cl)cc2)n(-c2ccccc2)n1` the same measures were 16.2% (inactive) and 0.17.
For `C=CS(=O)c1sc(Cl)c(N2CCOCC2)c1[N+](=O)[O-]` (stereo unspecified) the same measures were 83.2% (active) and -0.577.
Take `O=C(Nc1ccccc1)c1nnsc1S(=O)(=O)c1ccc(Cl)cc1`: the inhibition is 38.8% (inactive) and the z-score was determined as -5.42.
The corresponding values for `COc1ccc(NC(=O)/C(Cl)=C(/Cl)S(=O)Cc2ccc(C)cc2)cn1` (stereo unspecified) are 76.8% (active) and 0.179.
With `N#C/C(=C/c1ccc(N2CCCCC2)o1)C(=O)NCCc1c[nH]c2ccccc12`, the inhibition was 96.8% (active) and the z-score was 0.0808.
For the molecule `O=C1/C(=C\c2cccnc2)CN(Cc2ccccc2)C/C1=C\c1cccnc1`, the inhibition was 81.1% (active) and the z-score was found to be 0.0646.
For `Nc1c(C(=O)c2cccs2)sc2nsc(SCCN3CCCCC3)c12` the same measures were 91.8% (active) and 0.159.
For `COc1ccc(C(=O)NCC(=O)N/N=C/c2ccc([N+](=O)[O-])o2)cc1OC` the same measures were 59.2% (active) and -0.0055.
In the case of `CC1(C)CCSC(/C=C/c2ccccc2)=N1`, the inhibition was 90.7% (active) and the z-score is -0.988.
